Screening results as filed in PubChem BioAssay.
N-glyco inh: blocks N-linked glycosylation in D54 reporter cells; D54 ERlucT glycosylation luciferase reporter, 24 h; percent of 100 nM tunicamycin response; reporter increase, % at 12.5 µM; 360,000 compounds, 0.23% hits; AID 588692;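 active = mean luciferase reporter signal, scaled so untreated is 0 and the glycosylation-blocking control 100, at or above a set limit in every replicate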;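 note: luciferase carries N-glycosylation sites so blocking glycosylation raises the light; 0% = median of neutral control wells and 100% = median of 100 nM tunicamycin wells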
AF4-AF9 inh: MLL-AF4/AF9 protein interaction inhibition. AlphaScreen, biotin-AF4 peptide binding to FLAG-AF9. 350,000 compounds, 0.47% hits. inhibition, % at 10 µM;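 active = every replicate reaching a set inhibition limit, whatever the replicate mean, cut at about 25% in these data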;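 note: 0% = plate neutral control median and 100% = total signal loss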
CASP6 VEID inh: inhibitors of human caspase-6. AID 686996. purified caspase-6, Z-VEID-R110 cleavage fluorescence. 350,000 compounds, 0.53% hits. inhibition, % at 12.5 µM. P55212;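 active = mean inhibition across replicates at least about 35%, with every replicate also reaching that limit, limit read from the data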;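 note: 0% = median of neutral control wells and 100% = no fluorescence left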
RAD54 branch: blocks human RAD54 Holliday junction branch migration. Q92698. FAM/BHQ fluorescence. inhibition, % at 10.4 µM. 360,000 compounds, 0.14% hits;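 active = mean normalized replicate activity at least 40 and at least half of replicates scoring 40 or more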;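 note: 0% = median of neutral control wells and 100% = median of positive control wells; inhibitors cause a drop in the FAM fluorescence signal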
Target sequence (Q92698 whole entry, looked up): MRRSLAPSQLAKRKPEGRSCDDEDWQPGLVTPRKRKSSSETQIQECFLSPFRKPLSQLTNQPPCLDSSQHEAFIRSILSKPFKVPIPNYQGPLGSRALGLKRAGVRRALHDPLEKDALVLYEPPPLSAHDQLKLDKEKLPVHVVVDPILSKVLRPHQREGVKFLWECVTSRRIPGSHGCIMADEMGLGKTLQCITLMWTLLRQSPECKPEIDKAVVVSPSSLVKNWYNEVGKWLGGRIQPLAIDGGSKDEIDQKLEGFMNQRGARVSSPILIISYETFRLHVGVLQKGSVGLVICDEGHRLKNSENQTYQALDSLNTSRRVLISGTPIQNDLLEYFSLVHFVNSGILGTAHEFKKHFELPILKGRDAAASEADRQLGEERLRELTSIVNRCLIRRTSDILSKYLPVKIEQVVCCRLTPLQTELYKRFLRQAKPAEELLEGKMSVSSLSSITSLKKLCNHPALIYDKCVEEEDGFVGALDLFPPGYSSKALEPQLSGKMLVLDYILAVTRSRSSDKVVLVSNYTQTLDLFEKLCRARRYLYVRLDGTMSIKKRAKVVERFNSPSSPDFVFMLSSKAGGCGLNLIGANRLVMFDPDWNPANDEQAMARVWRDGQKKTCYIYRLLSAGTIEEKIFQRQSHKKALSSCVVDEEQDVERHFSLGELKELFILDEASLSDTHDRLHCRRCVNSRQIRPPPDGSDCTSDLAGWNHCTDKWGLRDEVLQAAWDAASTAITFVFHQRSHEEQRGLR
RAD52 anneal inh: RAD52 (human) annealing inhibition | P43351 | recombinant RAD52 DNA annealing, FRET fluorescence | AID 651710 | inhibition, % at 18.7 µM | 360,000 compounds, 0.46% hits;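 active = every replicate showing at least 50% inhibition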
Numbers without * were called inactive; ? = inconclusive; . = no result given. This is a sample that favours compounds with a hit; in the whole collection about 1.2% have one here.

SMILES	N-glyco inh	AF4-AF9 inh	CASP6 VEID inh	RAD54 branch	RAD52 anneal inh
COc1ccc(O)c(/C=N/NC(=S)Nc2cccc(S(=O)(=O)N(C)C)c2)c1	-6.9	.	.	-0.8	.
CCOc1ccc2c(c1)C(NC(C)=O)C(=O)N2CCN1CCOCC1 (centres undefined)	0.4	25.0*	55.1*	-31.0	21.7
C[C@H]1CN([C@@H](C)CO)C(=O)c2cc(C3=CCCCC3)cnc2O[C@@H]1CN(C)Cc1ccncc1	.	2.8	-0.7	9.6	12.4
c1coc(-c2nc3ccccc3nc2-c2ccco2)c1	4.4	8.2	69.2*	-0.9	-36.3
COc1ccc(/C=C/C(=O)Nc2ccccc2C(=O)NCC(c2ccc(OC)cc2)N(C)C)cc1 (centres undefined)	0.4	25.7*	-5.3	-1.0	10.6
COCC(=O)N(C)C[C@H]1Oc2ncc(C#CC3(O)CCCC3)cc2C(=O)N([C@H](C)CO)C[C@H]1C	.	-2.1	0.3	1.2	-17.1
CNC[C@H]1Oc2ccc(NS(=O)(=O)c3cccs3)cc2C(=O)N([C@@H](C)CO)C[C@H]1C	.	-4.2	-5.3	7.2	-0.1
Cc1c(F)cccc1NC(=O)CCC(=O)O	0.3	.	.	-9.2	.
C[N+](C)(C)CCCCCC[N+](C)(C)C	0.5	1.5	-14.3	3.0	-0.7
CN(C)c1ccc2c(c1)[C@H]1C[C@H](CC(=O)NCc3cccc(F)c3)O[C@@H](CO)[C@H]1O2	.	1.4	0.5	1.1	-64.5
CO[C@H]1CN(C)C(=O)c2cc(NC(=O)c3ccc(Oc4ccccc4)cc3)ccc2OC[C@H](C)NC[C@H]1C	.	-0.2	3.3	14.3	52.7*
C[C@@H]1CN([C@H](C)CO)C(=O)c2cc(NS(=O)(=O)c3ccc(Cl)cc3)ccc2O[C@@H]1CN(C)S(=O)(=O)c1ccccc1	.	.	.	-3.2	.
C[C@@H]1CN([C@H](C)CO)C(=O)c2c(c3ccccc3n2C)-c2ccccc2CO[C@@H]1CN(C)Cc1ccc2c(c1)OCCN2C	.	49.8*	0.1	.	45.2
CC(Oc1ncnc2ccccc12)C(=O)Nc1cccc(S(=O)(=O)N2CCOCC2)c1 (centres undefined)	1.7	28.8*	0.3	-1.1	-13.8
C=CCn1cc(C(=O)N2CCN(CC)CC2)c(=O)c2cc(S(=O)(=O)N(CC)CC)ccc21	1.2	44.9*	.	-5.8	-6.0
C#CCOCCOCCOCCNc1nc(N2CCN(C(=O)[C@H]([C@@H](C)CC)n3cc([C@@H](N)CC(C)C)nn3)CC2)nc(N2CCN(C(=O)[C@H](CCCCN)n3cc([C@@H](N)C(C)CC)nn3)CC2)n1 (some centres undefined)	1.4	.	.	7.5	.
COc1cc(/C=C/C(=O)c2ccc3c(c2)OCCO3)cc(OC)c1OC	42.1*	3.5	-0.5	-2.2	-11.5
COc1ccc2c3c(n(C)c2c1)[C@@H](CO)N(C(=O)C1CC1)CC31CCN(Cc2cccc(F)c2)CC1	.	?	0.0	.	19.9
CCOC(=O)N1CCN(c2ccc(C(=O)CC)cc2F)CC1	-1.9	.	.	.	.
Cc1ncoc1C(=O)Nc1cccc(Cl)c1	4.2	6.7	4.0	-8.5	-25.7
CN(C)c1ccc(/C=C2\CCC/C(=C\c3ccccc3)C2=O)cc1	3.7	2.8	1.2	-14.8	-43.7
O=C(Cc1cccs1)N/N=C/C=C/c1ccco1	-1.0	-1.5	37.7*	-5.4	-19.0
CCN(CC)CCn1c2ccccc2c2cnc(N=CN(C)C)c(C#N)c21	?	.	.	96.6*	.
NCC[C@@H]1CC[C@H](NC(=O)c2ccccc2F)[C@@H](CO)O1	.	2.7	39.4*	-4.2	-1.9
CCNC(=O)C[C@H]1CC[C@@H]2[C@H](COc3ccc(NC(=O)Nc4ccc(C)cc4)cc3C(=O)N2C)O1	.	0.8	0.6	9.6	-6.9
SMILES	N-glyco inh	AF4-AF9 inh	CASP6 VEID inh	RAD54 branch	RAD52 anneal inh
COc1ccccc1NC(C)=O	-0.4	.	.	-1.1	.
C[C@@H]1CN([C@H](C)CO)C(=O)Cc2cc(NC(=O)Nc3ccc(C(F)(F)F)cc3)ccc2O[C@@H]1CN(C)Cc1ccc(Oc2ccccc2)cc1	.	.	.	-3.7	.
COc1ccc2[nH]c3c(=O)n(/N=C/[C@H]4C(C)C=C(C)CC4C)c(=O)[nH]c3c2c1 (some centres undefined)	0.0	-1.3	-2.6	-21.6	-22.2
COC(=O)[C@]1(CCS(=O)(=O)c2ccccc2)N=C(c2ccc(OCCCO)cc2)O[C@@H]1c1ccccc1CN=[N+]=[N-]	.	3.5	-1.9	-1.2	-24.7
OC[C@@H]1Nc2ccc(C#Cc3ccccc3)cc2[C@@H]2[C@H]1CCN2Cc1nccs1	.	18.3	-0.8	.	59.2*
Cn1c(=O)n(C)c2cc(NC(=O)CCl)ccc21	82.3*	.	.	.	.
CCOC(=O)N1CCN(C(c2ccnc3ccccc23)c2nnnn2-c2ccc3c(c2)OCCO3)CC1 (centres undefined)	.	1.0	-2.9	.	-10.9
COc1ccc(CN(C)C[C@@H]2Oc3ccc(NC(=O)NC(C)C)cc3CC(=O)N([C@H](C)CO)C[C@@H]2C)cc1	.	-2.2	-9.9	20.9	2.3
OC[C@@H]1Nc2ccc(C#Cc3ccccc3)cc2[C@H]2[C@@H]1CCN2Cc1nccs1	.	-2.1	.	4.6	.
CCOC(=O)N1CCN(C(=O)C2CCN(c3nnc(-n4cccc4)s3)CC2)CC1	0.7	2.7	-0.6	-3.4	-10.5
COc1ccc(Nc2cc3n(c(=O)n2)CCc2cc(OC)c(OC)cc2-3)cc1	1.1	8.0	4.5	22.2	8.3
COc1ccc2c(c1)OC[C@H]1[C@H]2N2C(=O)c3cc(OC)c(OC)cc3NC(=O)[C@@]2(C)[C@H]1c1ccccc1	47.3*	7.6	1.0	5.4	-64.6
COc1ccc(C#Cc2ccc3c(c2)[C@@H]2[C@@H](CCN2C(=O)c2ccncc2)[C@@H](CO)N3C)cc1	.	2.6	3.1	15.6	62.3*
COc1ccc(NC(=O)Nc2ccc3c(c2)C(=O)N([C@H](C)CO)C[C@H](C)[C@@H](CN(C)C(=O)Nc2ccc(C(F)(F)F)cc2)OCCCC[C@H](C)O3)cc1	.	-10.1	-0.4	3.0	0.0
N#Cc1ccc(C23OCCN2CCn2c3c3ccccc3[n+]2[O-])cc1 (centres undefined)	-0.1	47.9*	2.3	-2.0	-28.6
O=C(NCCO)c1cc2c([nH]c3ccccc32)c(-c2ccccc2)n1	6.1	-4.9	0.5	-17.8	-8.0
CCN(CC)S(=O)(=O)c1ccc(N2CCOCC2)c(NC(=O)c2ccc(F)cc2)c1	3.7	-1.0	3.4	.	-16.6
CN1CCc2cccc3c2[C@@H]1Cc1ccc(O)c(O)c1-3	-3.2	25.8*	.	5.4	.
C[C@H](CO)N1C[C@H](C)[C@H](CN(C)S(=O)(=O)c2cn(C)cn2)OCCCC[C@H](C)Oc2ccc(NC(=O)CCCN(C)C)cc2C1=O	.	0.3	3.4	0.7	-15.6
COc1ccc(OC)c(CN2CCN(C(=O)c3ccc(C)c(S(=O)(=O)Nc4ccccc4OC)c3)CC2)c1	-0.3	32.7*	-209.3	25.7	1.1
Cc1onc(-c2ccccc2)c1C(=O)N(Cc1ccco1)Cc1cccs1	-3.7	3.0	46.6*	.	-13.9
O=C(CSc1nc2ccccc2c(=O)[nH]1)Nc1ccc(C(=O)O)cc1	-0.7	-2.8	37.5*	-4.6	-8.1
CCn1c(C)c(C)c2cc(C(=O)NCCCN3CCCCCC3)ccc21	-3.6	29.3*	-77.3	7.2	-20.9
